Shown are actives, neighbours in structure and some others; about 3.1% of the full set was active somewhere.
HSF1 inhib = HSF1 inhibitors in luciferase reporter cells, primary screen, cell-based, NIH3T3, luminescence; AID 2098, 2009; activity change, negative = inhibition, % at 7.5 µM (by protocol); NIH3T3-HGL HSE-luciferase, MG132-induced, luminescence 8 h; active compounds read low; hit rate 0.77% among 300,000;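 active = more than half of replicate wells show activity change below -50%, luminescence cut by over half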;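 also: luciferase reports HSF-1 transcriptional activity via heat shock element; 0% = median of DMSO wells and -100% = zero luminescence signal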
HIF act = HIF pathway transcriptional activators, primary screen, cell-based, U2OS HRE-luciferase, luminescence; hit rate 0.32% among 300,000; U2OS HRE-luciferase reporter; normalized: DMSO 0%, desferrioxamine 100%; AID 1910, 2009; activation, % at 7.5 µM (by protocol);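 active = mean activation of at least 10% of the iron chelator positive control signal, with at least half of replicates also reaching 10%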
HSP90 refold inh = HSP90 inhibitors, primary screen, cell lysate, luminescence. hit rate 0.91% among 290,000. Heat shock protein HSP 90 (rabbit reticulocyte lysate; luciferase refolding). inhibition, % at 5.6 µM. Rabbit reticulocyte lysate, luciferase refolding luminescence, 3 h;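 active = inhibition above the screen-wide mean plus 3 SD, computed separately per campaign, cut at about 16% in these data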;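 also: 0% = DMSO wells and 100% = 60 µM geldanamycin wells; inhibitors lower the luminescence because luciferase stays unfolded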
ARNT TACC3 PPI = disruptors of ARNT/TACC3 protein interaction, primary screen, biochemical, AlphaScreen, single concentration. hit rate 0.66% among 390,000. AlphaScreen His-ARNT PAS-B/GST-TACC3 binding, luminescence; TACC3 fragment carries E629A point mutation. inhibition, % at 9.99 µM. Transforming acidic coiled-coil-containing protein 3 (Homo sapiens), Q9Y6A5;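 active = mean inhibition of replicates at least 50% and at least half of replicates each reaching 50%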;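 also: 0% = complete ARNT plus TACC3 wells and 100% = ARNT alone without TACC3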
HSF1 activator = HSF-1 activators, primary screen, NIH3T3-HGL cells, MG132 stress, luminescence, single point; activation, % at 9 µM; hit rate 1.7% among 300,000; NIH3T3-HGL HSF-1 luciferase reporter, 8 h; 100% = twice DMSO control signal;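 active = mean replicate activation of at least 50% with a set share of replicates each reaching 50%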;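 also: 0% = median of the neutral control wells and 100% = twice that signal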
Starred values were filed as active, the others as inactive; ? = inconclusive; / = not tested or not shown.

SMILES | HSF1 inhib | HIF act | HSP90 refold inh | ARNT TACC3 PPI | HSF1 activator
CCCCCCC(=O)c1c(C)[nH]c(C(=O)OCC)c1C | 29 | 1 | -2 | -9 | 53*
COCC(=O)Nc1ccc2c(c1)C(=O)N(C)[C@H]1CC[C@@H](CC(=O)NCCc3ccccc3)O[C@H]1CO2 | / | / | / | -8 | /
Cc1ccc(S(=O)(=O)Nc2cccc3c2O[C@H](CN(C)S(=O)(=O)c2ccc(C)cc2)[C@H](C)CN([C@H](C)CO)C3=O)cc1 | / | / | / | 4 | /
S=C(Nc1ccc(Cl)cc1)c1nc2ccccc2s1 | -26 | 4 | -2 | 2 | -36
O=C(c1ccco1)N1CCN(S(=O)(=O)/C=C/c2ccccc2)CC1 | -59* | 0 | 5 | 1 | -69
C[C@@H]1CN([C@H](C)CO)C(=O)Cc2cc(NC(=O)Nc3cccc4ccccc34)ccc2O[C@@H]1CN(C)S(=O)(=O)c1ccc(F)cc1 | / | / | / | 5 | /
O=c1[nH]c2c(s1)C=Nc1ccccc1N2 | 34 | / | -2 | 11 | 70*
CCOc1cccc(-c2nc3cc(C)ccc3o2)c1 | 21 | 1 | -2 | 10 | 20
CCc1cc(SC#N)cc(C)c1NC(=O)CCl | 71 | 2 | 8 | 30 | 113*
Cc1ccc2c(C)c(C(=O)N(Cc3ccncc3)CC3CCCO3)oc2c1C (configuration not stated) | -1 | 0 | 0 | -2 | -7
CCC(C)c1ccc(O)c(NC(=S)NC(=O)c2cccnc2)c1 (configuration not stated) | 54 | 1 | -4 | 1 | 72*
O=c1c2cc(Cl)ccc2[nH]c(=S)n1Cc1ccco1 | 0 | 0 | 2 | -26 | -2
O=C(c1ccco1)N(Cc1cc2ccccc2[nH]c1=O)C1CCCCC1 | -82* | 0 | 3 | -6 | -85
COc1ccc(S(=O)(=O)N(C)C[C@@H]2OCCCC[C@H](C)Oc3ccc(NC(=O)Nc4ccc5c(c4)OCO5)cc3C(=O)N([C@H](C)CO)C[C@@H]2C)cc1 | / | / | / | -2 | /
Cc1cc(C(=O)CSc2nc3ccccc3c(=O)[nH]2)c(C)n1CC1CCCO1 (configuration not stated) | 22 | 4 | -1 | 2 | 59*
COc1ccc(N/C=C2\CCc3ccccc3C2=O)cc1 | -2 | -7 | 42* | 15 | 4
Cc1cc(O)c(C2=Nc3ccccc3SC(c3ccc(Cl)cc3)C2)c(=O)o1 (configuration not stated) | -54* | 2 | 7 | -2 | -63
COc1ccc(C(CC(=O)O)N2Cc3ccccc3C2=O)cc1 (configuration not stated) | -2 | 2 | 8 | 6 | 13
CC(C)NC(=O)N(C)C[C@H]1Oc2c(NC(=O)C3CCOCC3)cccc2C(=O)N([C@@H](C)CO)C[C@@H]1C | / | / | / | -4 | /
CCOP(=O)(OCC)c1nc(-c2cccc3ccccc23)oc1N1CCOCC1 | 22 | 1 | 1 | -26 | 74*
C[C@H]1CN([C@@H](C)CO)C(=O)c2cc(NC(=O)Cn3cnnn3)ccc2O[C@@H]1CN(C)C(=O)Nc1ccc(F)cc1 | / | / | / | -18 | /
CCN(CC)S(=O)(=O)c1ccc(N2CCN(S(=O)(=O)c3ccccc3)CC2)nc1 | 0 | 0 | -1 | 4 | -8
Cc1ccc(-c2nc3ccccc3s2)cc1NC(=S)NC(=O)/C=C/c1ccco1 | 46 | 3 | -3 | 4 | 65*
S=C(NC1CCCCC1)NC1CC2C=CC1C2 (configuration not stated) | 65 | 0 | -1 | 16 | 85*
O=C1CCN(c2ccccc2)N1 | / | / | / | -12 | /
SMILES | HSF1 inhib | HIF act | HSP90 refold inh | ARNT TACC3 PPI | HSF1 activator
COc1ccc2ccccc2c1/C=N/Nc1cccc(C(=O)O)c1 | -4 | ? | 12 | 3 | 6
O=C(CSc1nc2ccccc2c(=O)[nH]1)Nc1ccc(Br)cc1 | -1 | 38* | 5 | -2 | 9
CCOC(=O)CC(=O)CSCC(=O)Nc1ccc(C)cc1 | 40 | 0 | 1 | -10 | 86*
O=C(C[C@@H]1CC[C@H](NC(=O)c2ccccc2)[C@@H](CO)O1)Nc1ccc(-c2ccccc2)cc1 | / | / | / | 20 | /
CCOc1cc(CNc2ccc3c(c2)OCCO3)cc(Br)c1OCC(N)=O | -74* | 0 | -2 | 10 | -76
Cc1ccc(OC(=O)COc2ccccc2)c(-n2nc3ccccc3n2)c1 | 41 | 2 | -5 | -4 | 51*
Oc1c(Br)cc(Br)cc1/C=N/Nc1ccc(Cl)nn1 | 1 | -1 | 1 | 3 | -26
CCc1ccccc1NC(=O)c1ccc(NS(C)(=O)=O)cc1 | -56* | 0 | -3 | -12 | -64
O=C(O)c1cccc(N/N=C/c2ccc(F)c(F)c2)c1 | -15 | 2 | 7 | -4 | -10
O=C(O)C[C@@H]1C=C[C@@H](NC(=O)c2ccncc2)[C@H](CO)O1 | / | / | / | -5 | /
COc1ccc(C(=O)C2CCCN(S(=O)(=O)c3ccccc3F)C2)c(C)c1 (configuration not stated) | -77* | 0 | 1 | / | -84
CN1C(=O)c2cc(NC(=O)c3cccs3)ccc2OC[C@@H]2O[C@@H](CC(=O)N3CCOCC3)CC[C@@H]21 | / | / | / | -2 | /
Cc1ccc2nc(NC(=O)c3ccc(OCC4CCCO4)cc3)sc2c1 (configuration not stated) | 11 | 2 | -2 | -4 | 57*
Cc1nc(C(F)(F)F)c(C(=O)N/N=C(\N)c2ccccn2)s1 | 9 | 0 | -1 | 62* | -10
O=C(N/N=C/c1ccccc1F)NC12CC3CC(CC(C3)C1)C2 | 49 | -16 | 1 | 0 | 87*
Fc1cccc(NCCc2c[nH]c3ccccc23)n1 | 22 | 1 | -3 | 5 | 14
O=C(CN1CCN(c2ccc(O)cc2)CC1)Nc1cc(S(=O)(=O)N2CCCC2)ccc1Cl | -56* | 0 | -2 | 33 | -66
Cc1cccc(C)c1Nc1nnc(SCc2cc([N+](=O)[O-])cc3c2OCOC3)s1 | 58 | 0 | -8 | / | 99*
COc1cc(NC(=O)c2ccc(C)cc2)c(OC)cc1NC(=O)CN1CCOCC1 | 52 | 2 | 1 | 31 | 60*
CCCn1c(NCc2cccc(OC)c2O)nc2ccccc21 | 32 | 2 | -4 | -9 | 62*
Cc1cc(C)nc(NC(=O)/C=C/c2ccccc2Cl)c1 | 36 | 2 | -1 | -1 | 84*
COc1ccc(NC(=O)CN(C)S(=O)(=O)c2cnc[nH]2)cc1OC | -2 | -1 | -1 | 1 | 17
CC(C)(C)C(=O)Nc1ccccc1C(=O)NCCCn1ccnc1 | -10 | 0 | 1 | 61* | -10
CN1CCc2nc(SCc3ccc(Cl)cc3)c(C#N)c(-c3cccs3)c2C1 | 156 | 0 | 3 | / | 190*

Bioassay records as filed in PubChem BioAssay.
